Experimental data: PubChem BioAssay AID588726 (The Scripps Research Institute Molecular Screening Center, 2011)
Values joined by “and” are separate entries in the source; they are usually repeats but may differ in a detail not shown here. Equal values may be shown once. Among all 360,000 compounds or so, about 8,200 (2.3%) were called active. Rule as the data show it: active = inhibition above about 27%; inactive = the rest. The sample as a whole holds a higher share of actives than the screen did.

Target: Fructose-bisphosphate aldolase (Mycobacterium tuberculosis (strain ATCC 25618 / H37Rv)) (UniProt P9WQA3)
Test: M. tuberculosis aldolase activity blockers – biochemical, fluorescence, strain H37Rv, primary screen (AID 588726);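 also: 0% = vehicle and 100% = reference inhibitor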
Details: purified M. tuberculosis FBA, fluorescence read-out, at 1 µM, active compounds read high

Sequence of Fructose-bisphosphate aldolase (Mycobacterium tuberculosis (strain ATCC 25618 / H37Rv)) (P9WQA3 whole entry, looked up): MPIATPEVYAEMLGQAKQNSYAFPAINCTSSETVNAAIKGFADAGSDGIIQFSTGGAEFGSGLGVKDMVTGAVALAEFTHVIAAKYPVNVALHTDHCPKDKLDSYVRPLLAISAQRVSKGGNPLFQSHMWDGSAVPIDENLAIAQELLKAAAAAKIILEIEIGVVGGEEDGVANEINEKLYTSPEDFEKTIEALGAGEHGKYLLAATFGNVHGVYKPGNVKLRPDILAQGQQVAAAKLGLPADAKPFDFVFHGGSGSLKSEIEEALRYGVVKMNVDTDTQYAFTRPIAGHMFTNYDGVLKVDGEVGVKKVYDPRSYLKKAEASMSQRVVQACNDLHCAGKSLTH

| Compound | inhibition |
| --- | --- |
| Cn1c(=O)c(Sc2ccc(Cl)cc2)c(O)c2ccccc21 | 2% (inactive) |
| Cc1noc(C)c1S(=O)(=O)N(C)C[C@H]1Oc2c(NC(=O)Nc3ccc4c(c3)OCO4)cccc2C(=O)N([C@H](C)CO)C[C@@H]1C | -0.42% (inactive) |
| CC(C)NC(=S)Nc1cccc2cnccc12 | -1.91% (inactive) |
| Cc1cccc(C(=O)C(O)(c2ccccc2)C2CCCCC2=O)c1 (stereo not drawn) | 3.06% (inactive) |
| Cc1nc(SCC(=O)N2CCc3ccccc3C2)c2c(C)c(C)sc2n1 | 0.74% (inactive) |
| CC(C)CNC(=O)/C=C/C(=O)O | 10.5% (inactive) |
| CC(=O)NC(CC(=O)Nc1nccs1)c1ccccc1 (stereo not drawn) | 6.36% (inactive) |
| NC(=O)C1CCN(C(=O)COc2ccc3c4c(c(=O)oc3c2)CCC4)CC1 | 30.9% (active) |
| O=C(CSc1ncccn1)N1CCCC1 | 1.75% (inactive) |
| Cc1c(C(=O)Nc2cccc(Cl)c2)cn2c(nc3ccccc32)c1C#N | -0.2% (inactive) |
| CCCCN1CC(COc2ccccc2)Oc2cccc(F)c2S1(=O)=O (stereo not drawn) | -2.92% (inactive) |
| COc1ccc2c(c1)N(C)/C(=C1/SC(=S)N(NC(C)=O)C1=O)S2 | -4.56% (inactive) |
| O=C(O)C1CCCCC1C(=O)N1CCN(S(=O)(=O)c2ccc(F)cc2)CC1 (stereo not drawn) | -1.39% (inactive) |
| COc1ccc(C=C(C#N)C#N)c(CSc2ccccn2)c1 | 1.22% (inactive) |
| N#Cc1ccc(N2Cc3ccccc3/C2=N/C(=O)Nc2ccc(Cl)cc2)cc1 | -0.15% (inactive) |
| CC(C)c1cc(C(=O)N(C)C2CCCN(Cc3ccccc3F)C2)n(C)n1 (stereo not drawn) | 2.62% (inactive) |
| O=C(COC(=O)CC1CC2CCC1C2)NC(=O)NC1CCCC1 (stereo not drawn) | -0.01% (inactive) |
| NS(=O)(=O)c1ccc(N2C(=O)C3C4CC(C(Br)C4Br)C3C2=O)cc1 (stereo not drawn) | 2.97% (inactive) |
| C=CCSc1nnc2c(n1)-c1cccc3cccc-2c13 | -1.23% (inactive) |
| O=C(CCN1C(=O)C2C3CCC(C3)C2C1=O)Nc1ccc(Cl)cc1Cl (stereo not drawn) | 3.23% (inactive) |
| COCCCNC(=O)/C(C#N)=C/c1c(N2CCCCCC2)nc2ccccn2c1=O | 74.5% (active) |
| O=c1[nH]c(CN2CCOCC2)nc2scc(-c3ccccc3)c12 | -0.65% (inactive) |
| Cc1occc(=O)c1OCc1c(Cl)cccc1Cl | 2.61% (inactive) |
| CC(=O)Oc1cc2c(C(=O)NCCN3CCOCC3)c(C)oc2c2ccccc12 | 0.36% (inactive) |

| Compound | inhibition |
| --- | --- |
| COc1ccc(CNC(=O)COC(=O)/C=C/c2ccc(S(=O)(=O)N3CCOCC3)cc2)cc1 | -5.75% (inactive) |
| CCOc1ccc(C2C3=C(CCCC3=O)N(CC(=O)O)C3=C2C(=O)CCC3)cc1 | 39.2% (active) |
| CC(=O)c1ccc(N2CCN(CC(O)c3ccccc3)CC2)cc1 (stereo not drawn) | -0.54% (inactive) |
| O=C(NCCc1ccccn1)c1cc(-c2ccc(Cl)cc2)nc2ccccc12 | -0.88% (inactive) |
| CC(=O)N1CC[n+]2c(-c3ccc([N+](=O)[O-])cc3)csc21 | -3.76% (inactive) |
| O=C(COC(=O)c1ccc(Cl)nc1)NCc1ccc2c(c1)OCO2 | -2.36% (inactive) |
| COc1cc2nc(N3CCN(C(=O)[C@@H]4CCCO4)CC3)nc(N)c2cc1OC | 95.4% (active) |
| COc1ccc2c(c1OC)C(=O)N(c1ccc(O)cc1)C2 | -2.29% (inactive) |
| Cc1cc(C)cc(NC(=O)CSc2ccccc2)c1 | 70.8% (active) |
| CCC1Oc2ccccc2N(CC(=O)NCCCN2CCN(CC)CC2)C1=O (stereo not drawn) | -0.48% (inactive) |
| Cc1cccn2c(=O)c3cc(C(=O)NCCN4CCOCC4)c(=N)n(Cc4cccnc4)c3nc12 | 131% (active) |
| O=C(O/N=C(/c1ccccc1)c1ccncc1)c1ccccc1[N+](=O)[O-] | 2.83% (inactive) |
| N=c1ccn(CC(=O)NC(N)=O)c2ccccc12 | 0% (inactive) |
| CCCCc1cc(=O)oc2cc(C)cc(OCc3nn[nH]n3)c12 | 183% (active) |
| COc1ccc2[nH]c3c(c2c1)CCN[C@H]3C | 0.12% (inactive) |
| CCSc1nc2sc3c(c2c(=O)n1-c1ccc(C)cc1)CCN(C)C3 | 0.45% (inactive) |
| O=C1C2C3C=CC(C3)C2C(=O)N1c1ncc([N+](=O)[O-])s1 (stereo not drawn) | 0.42% (inactive) |
| Cc1cc(=O)oc2c(C)c(OC(C)C(=O)NC3CCN(Cc4ccccc4)CC3)ccc12 (stereo not drawn) | 14.6% (inactive) |
| O=C(CCc1n[nH]c(=O)[nH]c1=O)N/N=C/c1ccc(Br)o1 | 4.62% (inactive) |
| Cc1cccc(C(=O)NC(=S)N2CCN(c3ccc([N+](=O)[O-])cc3)CC2)c1 | -0.47% (inactive) |
| COc1cc(CCN=Cc2ccccc2O)c([N+](=O)[O-])cc1OC | 1.91% (inactive) |
| CC1CN(/C=C/C(=O)C(F)(F)F)CC(C)O1 (stereo not drawn) | -2.87% (inactive) |
| O=C(CC1SC(N2CCCC2)=NC1=O)Nc1ccc(C(=O)NCCc2ccc(F)cc2)cc1 (stereo not drawn) | -0.1% (inactive) |
| C=CCOc1c2ccc(C(=O)N(CC)c3ccc(OC)cc3)cc2nn1C | 17.6% (inactive) |

| Compound | inhibition |
| --- | --- |
| CCCCNCc1ccc(SC)cc1 | -1.81% (inactive) |
| Fc1ccccc1CNC(=S)Nc1ccc(Cl)cc1 | 0.3% (inactive) |
| Cc1nn(-c2ccccc2)nc1C(=O)OCC(=O)N1CCCCC1C (stereo not drawn) | 31.5% (active) |
| Cc1ccc2c(C(=O)CN3CCCC3)c(C)[nH]c2c1 | -0.06% (inactive) |
| COc1ccc(S(=O)(=O)NC(=O)C2(C)CCN2C(=O)c2ccccc2CCc2ccccc2)cc1 (stereo not drawn) | 0.28% (inactive) |
| O=C(Nc1c(-c2ccccc2)nc2c(Br)cc(Br)cn12)c1ccco1 | 1.02% (inactive) |
| COc1ccc(Nc2oc(-c3ccccc3Cl)nc2C#N)cc1 | 14.5% (inactive) |
| Cc1ccc(S(=O)(=O)Nc2nc(N)n(-c3ccccc3)n2)cc1 | -1.75% (inactive) |
| O=S(=O)(c1ccc(Br)cc1)n1ccc2ccccc21 | -4.37% (inactive) |
| CC1CCCCN1CCCNC(=O)Cn1ncc2c([nH]c3ccccc32)c1=O (stereo not drawn) | 12% (inactive) |
| CCc1cc(=O)oc2c(C)c(OCC(=O)NCCN3CCOCC3)ccc12 | 18% (inactive) |
| CCOC(=O)NN1C(=O)c2ccccc2NC1c1cccc(O)c1 (stereo not drawn) | 31.7% (active) |
| N#CCCN1CCN(S(=O)(=O)c2ccc(S(=O)(=O)NC3CC3)cc2)CC1 | -0.2% (inactive) |
| CC(C)C(C)(C#N)NC(=O)CSc1nc2scc(-c3ccccc3)c2c(=O)[nH]1 (stereo not drawn) | -1.25% (inactive) |
| O=c1c2c(nc3cc(-c4cccc(Cl)c4)[nH]n13)CCCC2 | 3.87% (inactive) |
| CCCCCn1c(SCCC(C)C)nc2c1c(=O)[nH]c(=O)n2C | -1.96% (inactive) |
| Cc1ccc2c(CN3CCN(S(=O)(=O)c4ccccc4C(F)(F)F)CC3)cc(=O)oc2c1 | 2.71% (inactive) |
| COc1ccccc1C(=O)Nc1cccc(C(=O)N2CCOCC2)c1 | 3.07% (inactive) |
| COc1ccc(-c2nc(CS(=O)CC(=O)NCc3ccccn3)c(C)o2)cc1 (stereo not drawn) | 4.79% (inactive) |
| Cc1cccc(N(C)C(=O)c2cc3c(=O)[nH]c4ccc(C)cc4c3s2)c1 | 2.59% (inactive) |
| CC/C(C)=N/Nc1nc2sc3c(c2c(=O)[nH]1)CC(C)(C)OC3 | 21.5% (inactive) |
| CCN(CC)CCCNC(=O)c1cc(-c2cccc(Cl)c2)on1 | 0% (inactive) |
| Cc1ccc(C(=O)OCC(=O)NC(=O)Cc2ccccc2)c(O)c1 | -0.03% (inactive) |
| CC(OC(=O)c1ccccc1NCCO)C(=O)Nc1ccnn1C(C)C (stereo not drawn) | 92% (active) |

| Compound | inhibition |
| --- | --- |
| Cc1ccc(-c2nc3ccccc3c(=O)n2-c2ccc(Br)cn2)cc1 | 27.5% (active) |
| Cc1ccc(C)c(NC(=O)c2ccc(OC(=O)c3ccco3)cc2)c1 | 3.01% (inactive) |
| CCN(CC(=O)Nc1c(F)cccc1F)C(=O)c1ccc(-c2ccccc2)cc1 | 1% (inactive) |
| COc1ccc(OCC(=O)N2CCN(C(=O)c3cccs3)CC2)cc1 | 1.53% (inactive) |
| Cc1ccc(S(=O)(=O)N2CCN(C(=O)Cc3sc(C)nc3-c3ccc(F)cc3)CC2)c(C)c1 | -0.33% (inactive) |
| COCC1CCCN(Cc2cn[nH]c2-c2cc3ccccc3o2)C1 (stereo not drawn) | 0.03% (inactive) |
| COc1ccc(/C=C/C(=O)OCC(=O)Nc2cccc(Oc3ccccc3)c2)c(OC)c1 | -1.32% (inactive) |
| COc1cccc(NC(=O)CC(c2ccc(OC(C)C)cc2)c2ccccc2OC)c1 (stereo not drawn) | 1.51% (inactive) |
| COc1ccc(C(=O)Cn2nnc(-c3ccc(N4CCOCC4)cc3)n2)cc1OC | -1.43% (inactive) |
| COc1ccc2[nH]c3ccc(OC)cc3c2c1 | 28.3% (active) |
| Cc1ccc(S(=O)(=O)N2CCN(C(=O)CSc3cc(C)ccc3C)CC2)c(C)c1 | 29.2% (active) |
| Cc1ccc(OCC(=O)c2cc(C)n(Cc3ccco3)c2C)c([N+](=O)[O-])n1 | -5.32% (inactive) |
| C=CCn1c(P(C)(=O)O)nc2ccccc21 | 1.11% (inactive) and 4.28% (inactive) |
| CC(=O)Nc1ccc(S(=O)(=O)Nc2ccc(-c3ccc4nnc(C)n4n3)cc2)cc1 | -1.85% (inactive) |
| O=C1CC(c2cccc(Br)c2)C2=C(CCCC2=O)N1 (stereo not drawn) | 11.8% (inactive) |
| CCOC(=O)COc1nc(C)cc(C(F)(F)F)c1C#N | 75.7% (active) |
| O=S(=O)(/C=C/c1ccccc1)NCCc1ccccn1 | 1.96% (inactive) |
| CCCCC1N2CC3([N+](=O)[O-])CN1CC([N+](=O)[O-])(C2)C3(C)C (stereo not drawn) | 2.82% (inactive) |
| Fc1ccc(COc2ccc(-c3nnco3)cc2)cc1 | -0.19% (inactive) |
| O=c1onc(-c2cccs2)n1Cc1ccccc1 | 1.37% (inactive) |
| Cc1ccc(NC2(C#N)C(=O)Nc3ccccc32)cc1 (stereo not drawn) | -3.14% (inactive) |
